From PubChem BioAssay AID1777 (Sanford-Burnham Center for Chemical Genomics, 2009)
About 50 (0.02%) of roughly 280,000 compounds were called active. The sample holds actives, similar compounds and a random draw of the others, so the mix is not that of the screen. Results with a measured potency or affinity are listed apart. Unmarked numbers belong to inactive results. No stated cut-off is given here; in the data, active means activation above about 50% (passing the limit was not always enough); inactive means the rest.

These molecules were tested against Kappa-type opioid receptor (Homo sapiens) (UniProt P41145) (assay: KOR agonists, beta-arrestin recruitment, primary screen, cell-based, luminescence, uHTS (AID 1777)). Details: at 10 µM, hits give high values.
Chain of Kappa-type opioid receptor (Homo sapiens) (P41145 whole entry, looked up): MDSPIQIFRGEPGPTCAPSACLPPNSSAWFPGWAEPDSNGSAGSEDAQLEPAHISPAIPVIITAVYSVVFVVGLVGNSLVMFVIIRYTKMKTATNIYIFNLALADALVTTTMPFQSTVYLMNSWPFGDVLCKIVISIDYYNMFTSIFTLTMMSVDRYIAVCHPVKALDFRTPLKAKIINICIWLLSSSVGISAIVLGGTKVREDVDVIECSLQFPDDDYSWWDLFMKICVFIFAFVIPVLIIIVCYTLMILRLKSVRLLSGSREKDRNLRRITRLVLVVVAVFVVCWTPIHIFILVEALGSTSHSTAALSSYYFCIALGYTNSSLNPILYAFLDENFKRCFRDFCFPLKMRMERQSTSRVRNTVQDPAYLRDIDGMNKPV

Question: Which activation does the source give for `Clc1ccc(CSc2nnc(-c3cccnc3)n2Cc2ccco2)c(Cl)c1` here?
Answer: Its activation is -2.8%.

Question: With `Cn1c(=O)c(=O)n(C)c2cc(S(=O)(=O)N3CCCC3C(=O)NCc3cccs3)ccc21` (stereo not drawn) as the molecule, how does the activation read?
Answer: The activation was 1%.

Question: How did the activation turn out when `Cc1cc(C)n(-c2cccc(CN3CCC(CO)(Cc4ccccc4)CC3)c2)n1` was run?
Answer: The activation was -3.3%.

Question: Which activation does the source give for `Cc1cccc(N2CCN(C(=O)C(Cc3ccccc3)n3cccc3)CC2)c1C` (stereo not drawn) here?
Answer: Its activation is 81%.

Question: How did the activation turn out when `COc1ccc(-c2ccc(C#N)c(SCC(=O)Nc3sc4c(c3C#N)CCC4)n2)cc1` was run?
Answer: Its activation is -2.3%.

Question: How did the activation turn out when `CC[n+]1c(-c2ccc(C)cc2)csc1Nc1c(C)n(C)n(-c2ccccc2)c1=O` was run?
Answer: Its activation is -4.9%.

Question: How did the activation turn out when `Cc1ccc(C(=O)NC(=S)Nc2cccc(NC(=O)c3ccccc3Cl)c2)cc1[N+](=O)[O-]` was run?
Answer: The activation was 1.9%.

Question: For `Cn1c(=O)c2c(nc(Oc3ccc4c(c3)OCO4)n2Cc2ccc(Cl)cc2)n(C)c1=O`, which activation is on record?
Answer: The activation was 62.7%.

Question: Which activation does the source give for `CC(C)N1CCc2c(sc(NC(=O)c3ccc4ccccc4c3)c2C(N)=O)C1` here?
Answer: Its activation is -0.3%.

Question: `COc1ccc(NC2=NCCCCC2)cc1` was tested. Which activation did it give?
Answer: The activation was -4.3%.

Question: `Cc1ccc(C(=O)NCCN2C3=NC[C@H](C)N3C[C@H]2Cc2ccc(O)cc2)cc1Br` was tested. Which activation did it give?
Answer: Its activation is 25.2%.

Question: How did the activation turn out when `CCC(C)(C(=O)NC1CCCCC1)N(Cc1cccs1)C(=O)c1ccc(=O)[nH]c1` (stereo not drawn) was run?
Answer: The activation was -6.4%.

Question: For `CCC(C)(C(=O)NC1CCCC1)N(C)C(=O)c1ccccn1` (stereo not drawn), which activation is on record?
Answer: Its activation is -0.7%.

Question: `CCC(C)(C(=O)NC1CCCCC1)N(Cc1ccco1)C(=O)CNC(=O)c1ccccc1` (stereo not drawn) was tested. Which activation did it give?
Answer: Its activation is 1.6%.

Question: `O=C(c1ccc(=O)[nH]c1)N(Cc1cccs1)C1(C(=O)NC2CCCC2)CCCCC1` was tested. Which activation did it give?
Answer: Its activation is 5.3%.

Question: `COc1ccc(OC)c2[nH]c(=O)c(CCNC(=S)NC(C)(C)C)cc12` was tested. Which activation did it give?
Answer: Its activation is -9%.

Question: `Cc1ccc(N2C(=O)C(c3c(C)[nH]n(-c4ccccc4)c3=O)(C(F)(F)F)C3=C2CC(C)(C)CC3=O)cc1` (stereo not drawn) was tested. Which activation did it give?
Answer: Its activation is -2.8%.

Question: How did the activation turn out when `O=C(c1ccc(S(=O)(=O)N2CCCC2)cc1)N1CCC(CN2C(=O)c3cccc4cccc(c34)C2=O)CC1` was run?
Answer: The activation was 0.7%.

Question: `Cc1ccc(C)c2[nH]c(=O)c(CN(Cc3ccc4c(c3)OCO4)Cc3nnnn3Cc3ccco3)cc12` was tested. Which activation did it give?
Answer: Its activation is 10.8%.

Question: With `Cc1ccccc1NC(=S)N(Cc1cccs1)C1CCCCC1` as the molecule, how does the activation read?
Answer: Its activation is -6.5%.

Question: How did the activation turn out when `COc1ccc(C(=O)CSc2nnc(-c3ccc(S(=O)(=O)N4CCOCC4)cc3)o2)cc1` was run?
Answer: The activation was 50.2% (active).

Question: `COc1ccc(S(=O)(=O)N2CCCC(C(=O)NC3CCCC3)C2)cc1OC` (stereo not drawn) was tested. Which activation did it give?
Answer: Its activation is -2.8%.

Question: With `Cn1c2ccccc2c(=O)c2ccc(C#CC3(N)CCCCC3)cc21` as the molecule, how does the activation read?
Answer: Its activation is -3.1%.

Question: With `Nc1ccc(C2(c3ccc(N)cc3)OC(=O)c3ccccc32)cc1` as the molecule, how does the activation read?
Answer: Its activation is -7.1%.

Question: How did the activation turn out when `O=C(CN1CCN(c2ccc(F)cc2)CC1)Nc1cccnc1Cl` was run?
Answer: Its activation is 0.4%.

Question: With `CCCNC(=O)NC(=O)CSc1nnc(-c2ccncc2)n1CC` as the molecule, how does the activation read?
Answer: The activation was -1.1%.

Question: With `COc1ccc(S(=O)(=O)Nc2ccccc2C(=O)Nc2nc(-c3ccc(F)cc3)cs2)cc1OC` as the molecule, how does the activation read?
Answer: Its activation is 15.1%.

Question: With `COCC(=O)N(Cc1cc2ccccc2[nH]c1=O)c1ccc(OC)cc1` as the molecule, how does the activation read?
Answer: The activation was 9.6%.

Question: `CCOC(=O)c1ccccc1N/C=C1\CCCC1=O` was tested. Which activation did it give?
Answer: Its activation is 0.9%.

Question: Which activation does the source give for `Cc1ccc(-n2nnc3c(=O)n(CC(=O)c4ccccc4)cnc32)cc1` here?
Answer: The activation was 4.2%.

Question: For `O=C(NC1CCCCC1)c1ccc(S(=O)(=O)N2CCOCC2)cc1`, which activation is on record?
Answer: The activation was 2%.

Question: For `COc1ccc(C(=O)CSc2nnc(-c3ccc(C)cc3)o2)cc1`, which activation is on record?
Answer: Its activation is -0.9%.

Question: With `CCN(CC)S(=O)(=O)c1ccc(-c2nnc(SCC(=O)c3ccc(OC)cc3)o2)cc1` as the molecule, how does the activation read?
Answer: Its activation is 3.1%.

Question: Which activation does the source give for `Cn1c(=O)oc2cc(S(=O)(=O)N3CCN(c4ccc(F)cc4)CC3)ccc21` here?
Answer: Its activation is -1.1%.

Question: For `OCCNCc1ccc(OCc2ccc(Cl)cc2Cl)cc1`, which activation is on record?
Answer: Its activation is -6.2%.

Question: With `CNC(=S)N(CCc1c(C)[nH]c2ccc(Cl)cc12)Cc1cccnc1` as the molecule, how does the activation read?
Answer: Its activation is -1%.

Question: Which activation does the source give for `COC(=O)CSc1nnc(-c2ccccn2)n1Cc1ccco1` here?
Answer: Its activation is -0.5%.

Question: How did the activation turn out when `COC(=O)c1ccc(NC(=S)N(Cc2cccnc2)Cc2ccco2)cc1` was run?
Answer: The activation was -0.8%.

Question: With `O=C(NCc1cnc2ccccn12)C1CCC(=O)N(Cc2ccccc2F)C1` (stereo not drawn) as the molecule, how does the activation read?
Answer: Its activation is -0.5%.

Question: `Cc1nnc(SCC(=O)N2c3ccccc3CC2C)[nH]c1=O` (stereo not drawn) was tested. Which activation did it give?
Answer: The activation was 7.1%.

Question: Which activation does the source give for `CC(=O)Nc1nc(SCC(=O)NCC2CCCO2)[nH]c(=O)c1NC(=O)c1cccs1` (stereo not drawn) here?
Answer: Its activation is -4.2%.

Question: `Cc1ccc(C(C)NC(=O)c2cc(C)oc2C)cc1` (stereo not drawn) was tested. Which activation did it give?
Answer: The activation was 8.6%.

Question: How did the activation turn out when `Cc1ccc(O)c(N=Nc2ccc(S(=O)(=O)N3CCCC3)cc2)c1` was run?
Answer: The activation was -0.2%.

Question: Which activation does the source give for `CCCOC(=O)NC1C(NC(=O)OCCC)N(C)C(=O)N1C` (stereo not drawn) here?
Answer: Its activation is -2.1%.

Question: Which activation does the source give for `CCCSc1nnc2n(Cc3ccccc3)c(=O)c3c4c(sc3n12)CCC4` here?
Answer: Its activation is 69.7% (active).

Question: `Cc1cc(=O)cc(C)n1-c1ccc(Cl)cc1` was tested. Which activation did it give?
Answer: The activation was 1.5%.

Question: `Cc1ccc2nc(C)c(C(=O)N/N=C/c3ccc(N4CCOCC4)cc3)cc2c1` was tested. Which activation did it give?
Answer: The activation was 3%.

Question: Which activation does the source give for `Cc1cccc(C(C)C)c1NC(=O)c1ccc(COc2ccc3c(C)cc(=O)oc3c2)cc1` here?
Answer: Its activation is 3.9%.

Question: For `Cc1ccc2c(CC(=O)NCC3COc4ccccc4O3)coc2c1` (stereo not drawn), which activation is on record?
Answer: Its activation is -4.2%.

Question: How did the activation turn out when `COc1ccc(CCN2C(=O)CSC2=Nc2ccc(C)cc2C)cc1OC` was run?
Answer: Its activation is 9.8%.

Question: `Nc1ccc2nc(SCC(=O)c3ccccc3)sc2c1` was tested. Which activation did it give?
Answer: Its activation is -1.7%.

Question: `Cc1cccc2cc(CN(Cc3cccs3)C(c3nnnn3C3CCCC3)C(C)C)c(=O)[nH]c12` (stereo not drawn) was tested. Which activation did it give?
Answer: The activation was 66% (active).

Question: For `Nc1ccc(C2(c3ccc(N)cc3)C(=O)Nc3ccccc32)cc1`, which activation is on record?
Answer: The activation was 0.1%.

Question: With `CCC(c1nnnn1C1CCCC1)N(Cc1cccs1)Cc1cc2cc(C)ccc2[nH]c1=O` (stereo not drawn) as the molecule, how does the activation read?
Answer: The activation was 3.2%.

Question: How did the activation turn out when `CCc1ccccc1OCC(=O)N(CC)CC(=O)NCc1ccc(F)cc1` was run?
Answer: Its activation is -3%.

Question: Which activation does the source give for `CC(CNC(=O)c1ccc2c(c1)OCO2)c1ccc([N+](=O)[O-])cc1` (stereo not drawn) here?
Answer: The activation was -4.6%.

Question: With `O=C(c1ccc(Cl)cc1)N(Cc1ccccc1F)N1C(=O)CCCC1=O` as the molecule, how does the activation read?
Answer: The activation was -0.9%.

Question: How did the activation turn out when `CC(=O)Nc1ccc(NC(=O)C(C)Sc2n[nH]c(=O)n2Cc2ccccc2)cc1` (stereo not drawn) was run?
Answer: Its activation is -2.2%.

Question: For `Brc1ccc(CSc2nnc(-c3cnccn3)n2Cc2ccco2)cc1`, which activation is on record?
Answer: Its activation is 41.3%.

Question: With `O=C(c1cnccn1)N(Cc1ccco1)C1(C(=O)NC2CCCC2)CCCCC1` as the molecule, how does the activation read?
Answer: The activation was -9%.

Question: How did the activation turn out when `CCC(C)(C(=O)NC1CCCCC1)N(Cc1ccco1)C(=O)c1ccc2c(c1)OCO2` (stereo not drawn) was run?
Answer: Its activation is 1.2%.

Question: Which activation does the source give for `CN=C1SC(CC(=O)Nc2ccccc2F)C(=O)N1/N=C/c1ccc(O)c(OC)c1` (stereo not drawn) here?
Answer: The activation was 14.6%.

Question: How did the activation turn out when `Cc1cc(Nc2ccc(Cl)cc2)n2ncnc2n1` was run?
Answer: Its activation is -0.8%.

Question: With `CCC(C)(C(=O)NC1CCCC1)N(Cc1ccco1)C(=O)c1ccc2c(c1)OCO2` (stereo not drawn) as the molecule, how does the activation read?
Answer: Its activation is 10.3%.

Question: For `O=C1CN(CC(=O)N2CCCCC2)c2ccccc2O1`, which activation is on record?
Answer: Its activation is -1.4%.

Question: `Cc1cccc(N2CCN(C(=O)c3cccc(N4CCCC4=O)c3)CC2)c1C` was tested. Which activation did it give?
Answer: Its activation is -3.4%.

Question: With `N#C/C(=C\c1ccc(-c2ccccc2Cl)o1)C(=O)Nc1nc2ccccc2s1` as the molecule, how does the activation read?
Answer: The activation was -1.8%.

Question: How did the activation turn out when `CCOC(=O)CSc1nnc2n(Cc3ccccc3)c(=O)c3c4c(sc3n12)CCC4` was run?
Answer: Its activation is -9.3%.
